In the supplement of paper PMC3334620:
Over roughly 33,000 sequences, “E-score (-0.5 to 0.5)” has its median near -0.036; the highest 2% begin near 0.37. The sample holds the highest values, similar sequences and a random draw of the others, so the mix is not that of the screen.

biological target: T1, Yer064c (UniProt P40041); assay: PBM E-score (8-mer binding enrichment) (E-score (-0.5 to 0.5)); higher = stronger / more preferred TF binding; details: protein concentration: 200 nM; construct: GST-full length
T1 sequence: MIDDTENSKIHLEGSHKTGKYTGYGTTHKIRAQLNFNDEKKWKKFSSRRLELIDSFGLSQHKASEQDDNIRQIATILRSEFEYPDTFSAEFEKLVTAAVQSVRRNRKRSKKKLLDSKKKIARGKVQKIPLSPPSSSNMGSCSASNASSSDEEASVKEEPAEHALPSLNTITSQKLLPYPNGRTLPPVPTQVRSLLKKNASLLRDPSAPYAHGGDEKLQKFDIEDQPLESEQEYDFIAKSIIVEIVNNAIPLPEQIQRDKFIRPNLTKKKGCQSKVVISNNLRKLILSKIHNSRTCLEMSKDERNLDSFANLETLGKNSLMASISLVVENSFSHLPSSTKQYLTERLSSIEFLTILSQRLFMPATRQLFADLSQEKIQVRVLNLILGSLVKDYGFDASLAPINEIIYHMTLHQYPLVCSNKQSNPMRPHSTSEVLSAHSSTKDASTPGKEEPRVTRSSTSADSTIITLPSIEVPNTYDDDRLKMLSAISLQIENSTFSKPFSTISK
Protocol: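 Universal 'all 10-mer' protein binding microarrays (Agilent AMADID 015681) probed with GST-tagged S. cerevisiae TFs (full-length or DBD) made by in vitro transcription/translation (PURExpress), about 100-200 nM. Bound TF was detected with fluorescent anti-GST. Each ungapped 8-mer (which stands for itself and its reverse complement) is scored by the PBM enrichment score (E-score), a modified Wilcoxon-Mann-Whitney statistic from -0.5 to +0.5, computed with the Universal PBM Analysis Suite. Scale: above 0.35 generally sequence-specific binding.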

| Sequence | PBM E-score |
| --- | --- |
| GCGAGTAA | 0.206 |
| AACTCCAC | -0.115 |
| CCTCCCCC | -0.224 |
| CTCGGTGA | 0.137 |
| AAATCACA | 0.219 |
| ACTGTGAA | 0.0208 |
| AAGTCTCA | 0.239 |
| ACTCATGC | 0.378 |
| ATCGAGCA | -0.149 |
| CGGGCTCC | -0.307 |
| AGCGACGG | -0.139 |
| AGTGACTA | 0.469 |
| AGATCTCA | 0.0373 |
| AAAGTCCA | 0.0185 |
| AAAGTCCT | 0.0605 |
| ATGTACTG | 0.0673 |
| AAGGGTGT | -0.00845 |
| ACATCGGA | 0.0356 |
| CCGACTAC | 0.325 |
| AGGGAGTG | -0.175 |
| GCCTGGGA | -0.343 |
| CACGACTC | 0.437 |
| CGTGTATA | 0.0534 |
| GTTAGTGA | 0.171 |
| AATGGGGA | -0.288 |

| Sequence | PBM E-score |
| --- | --- |
| ATCGTGAG | 0.124 |
| ACTGTCAA | -0.0537 |
| CCAGGATC | -0.0208 |
| AAAGACTT | 0.294 |
| CTTACCGA | -0.0159 |
| ATCGCAGA | 0.0583 |
| CGTCAGAC | -0.124 |
| CTATCCCA | -0.208 |
| ATTAGCCG | -0.106 |
| AAATAGTT | -0.0372 |
| ACCATGAT | 0.217 |
| GACCTTTA | -0.0143 |
| AATGATAA | 0.0741 |
| GACTTATA | 0.387 |
| AGTCAGAC | 0.436 |
| CTCTTTGC | -0.0733 |
| AAGCCAGC | -0.181 |
| GATTCCGA | 0.276 |
| AGAGAACA | -0.0209 |
| ACGGCCAG | -0.206 |
| ACGATTGC | 0.0745 |
| CTTAGTTA | 0.221 |
| CCAATCAG | 0.0381 |
| ATTTAGTA | 0.253 |
| ATTGACAA | 0.0616 |

| Sequence | PBM E-score |
| --- | --- |
| ATATATCA | -0.0122 |
| CTGGCTAA | 0.23 |
| ATTCCAGG | 0.118 |
| TCTAGTCA | 0.447 |
| AGGCATTG | -0.171 |
| ACTCACCA | 0.388 |
| TGACTACA | 0.476 |
| CCTCACGA | -0.0431 |
| GGGTCACA | 0.00589 |
| ATCGTCAA | 0.0919 |
| AGATGACC | 0.136 |
| CCCAGAGG | -0.276 |
| ACGGTATG | -0.0999 |
| CGATAGCC | -0.0746 |
| CGAGTCTC | 0.307 |
| GACTACCA | 0.413 |
| AATCGACT | 0.258 |
| GTGCACCA | -0.178 |
| CAAACGCA | -0.0486 |
| AGTCAAGG | 0.392 |
| AGATAGGA | -0.126 |
| CAATCAGC | 0.317 |
| GACTCTAA | 0.381 |
| GTTAGTTA | 0.165 |
| CGTGAGCC | 0.0694 |

| Sequence | PBM E-score |
| --- | --- |
| GGTCGTCA | 0.00372 |
| GTGGCATA | -0.194 |
| GGGAGCCA | -0.00881 |
| AAGGACTC | 0.39 |
| CATTAGTC | 0.421 |
| CTGCACCC | -0.223 |
| CAGTCAGA | 0.361 |
| CGTCTTAC | -0.141 |
| AAGACTGA | 0.347 |
| GATCCGCC | -0.041 |
| TCCCCCGA | -0.176 |
| CATCGGCC | -0.0369 |
| GGAGTTAC | -0.0565 |
| CATCCACC | -0.0348 |
| ATCCAAAC | 0.00765 |
| CCTGACTA | 0.461 |
| GATCATAC | -0.0115 |
| AACGTAAT | 0.023 |
| GAGTCGGC | 0.412 |
| GGACCTAC | -0.132 |
| ATGGTGCC | -0.358 |
| GGACGACC | -0.23 |
| GAAGACTA | 0.444 |
| CTGACTTC | 0.392 |
| GGAGTCCA | 0.243 |

| Sequence | PBM E-score |
| --- | --- |
| ATCAATCG | 0.193 |
| AACGACTC | 0.427 |
| AATTATGA | 0.248 |
| AGAGTCAA | 0.436 |
| AGTCAAAA | 0.408 |
| AGTCGTGC | 0.371 |
| ATTTAATA | 0.117 |
| CCTCATCG | -0.207 |
| GATAGGCC | -0.339 |
| ACCTCCAA | 0.0762 |
| CGTGGAGC | -0.124 |
| CTGTAGTA | 0.13 |
| AATGAATT | 0.0966 |
| CTTAGTCA | 0.483 |
| ACTTCGAA | 0.166 |
| CGATCACC | -0.0685 |
| ACCTCGGC | -0.153 |
| GGACTAAC | 0.367 |
| CAGCTTTA | -0.123 |
| CCGCGGAC | -0.0248 |
| AACGACTG | 0.133 |
| CGTCGTGA | 0.0738 |
| CAATGCAC | 0.0625 |
| AGTCTTAG | 0.408 |
| AATGACCG | -0.203 |

| Sequence | PBM E-score |
| --- | --- |
| TAGTCAGA | 0.457 |
| CGTACTCA | 0.335 |
| AGCGAGTA | 0.115 |
| AAGTTCTG | 0.0281 |
| CAGGACCC | -0.208 |
| GACTATAA | 0.389 |
| CTTATCCC | -0.147 |
| GAAGCGGA | -0.189 |
| TATTTGCA | 0.0422 |
| AATTAGTG | 0.0657 |
| GATCACGA | 0.0675 |
| CAATCAGG | 0.218 |
| CACTCAAC | 0.0472 |
| AACGGTGC | -0.101 |
| ATTCAGTG | 0.214 |
| CGGTATAC | -0.119 |
| ATACTAAT | 0.174 |
| AAGTAGTG | -0.157 |
| ACTGACAC | 0.0326 |
| AGGTCGTA | 0.0488 |
| AGAAGAAC | -0.146 |
| GCGTAGAC | -0.0194 |
| ACAGACTC | 0.269 |
| ACACTTTC | -0.0867 |
| GAGACGAA | -0.0519 |

| Sequence | PBM E-score |
| --- | --- |
| GAAAGTCA | 0.428 |
| CATTCACC | -0.166 |
| GAGTCGCC | 0.439 |
| ACGACTGG | 0.148 |
| GACTAGTA | 0.391 |
| AATGCGTA | 0.00743 |
| ATTGAATA | 0.169 |
| AGCGATCC | -0.315 |
| GACTACTA | 0.417 |
| TGAAGCCA | 0.114 |
| GACTCGAC | 0.391 |
| CGACTGCA | 0.253 |
| TGTCCTAA | -0.0793 |
| ACGTCAAC | 0.0642 |
| CTCGAGAC | 0.163 |
| CATTTGGA | 0.0626 |
| CTCAAGGC | 0.104 |
| CTTAATCA | 0.45 |
| CTATCCGC | 0.00533 |
| AGACGACC | -0.0204 |
| CCAGATCA | 0.058 |
| GCGAATCA | 0.414 |
| GGAGACCA | -0.176 |
| ACCCAGAT | -0.0932 |
| ACCACGGG | -0.0993 |

| Sequence | PBM E-score |
| --- | --- |
| GCGACTCA | 0.483 |
| ATGAGTAG | 0.308 |
| CGACTACC | 0.383 |
| CCATCATA | -0.0232 |
| AGTCGCTA | 0.371 |
| ACAGGGCA | -0.128 |
| CAGGATAA | -0.208 |
| ACACTCGC | 0.111 |
| GACTCTGC | 0.376 |
| ACGGATTA | 0.1 |
| ATTCAAAT | 0.214 |
| CCTGGCAC | -0.304 |
| ACTCATAG | 0.385 |
| AACCAGTA | -0.0555 |
| AATTAGTA | 0.103 |
| CGTGATAA | 0.0558 |
| AGGTGCAC | -0.143 |
| CCGACTTA | 0.263 |
| ACGTCACG | -0.289 |
| AATCAGGT | 0.378 |
| AATGAGGA | -0.00162 |
| CGGATTAC | 0.0966 |
| ACTCACCG | 0.384 |
| AGCCATAG | 0.199 |
| CACTCCTC | -0.206 |

| Sequence | PBM E-score |
| --- | --- |
| CCAATCAC | 0.182 |
| AATAGGCT | -0.0339 |
| ACATCATC | 0.212 |
| CACGAGTA | 0.0787 |
| GTCACAAC | 0.213 |
| AATGATTA | 0.449 |
| CACAGATA | -0.0649 |
| CCAGTCGA | 0.00412 |
| ATTAGTCA | 0.484 |
| CTTACTAC | -0.0948 |
| CCTGAGTA | 0.234 |
| TAACTCAA | 0.263 |
| AACTAGCA | -0.00106 |
| CACCGTAC | -0.0293 |
| CATTCATA | 0.195 |
| CTCGACTA | 0.299 |
| CTAATCAC | 0.393 |
| ACAATCAC | 0.351 |
| CTAGTAAG | 0.0365 |
